# Assay results reported in ChEMBL document CHEMBL2218924, “A broad activity screen in support of a chemogenomic map for kinase signalling research and drug discovery” (Biochem J, 2013).
# Experiments:
# [1] = molecular target: T1, Ephrin type-A receptor 3 (Homo sapiens) (UniProt P29320); settings: at 10 µM
# T1 sequence (whole entry): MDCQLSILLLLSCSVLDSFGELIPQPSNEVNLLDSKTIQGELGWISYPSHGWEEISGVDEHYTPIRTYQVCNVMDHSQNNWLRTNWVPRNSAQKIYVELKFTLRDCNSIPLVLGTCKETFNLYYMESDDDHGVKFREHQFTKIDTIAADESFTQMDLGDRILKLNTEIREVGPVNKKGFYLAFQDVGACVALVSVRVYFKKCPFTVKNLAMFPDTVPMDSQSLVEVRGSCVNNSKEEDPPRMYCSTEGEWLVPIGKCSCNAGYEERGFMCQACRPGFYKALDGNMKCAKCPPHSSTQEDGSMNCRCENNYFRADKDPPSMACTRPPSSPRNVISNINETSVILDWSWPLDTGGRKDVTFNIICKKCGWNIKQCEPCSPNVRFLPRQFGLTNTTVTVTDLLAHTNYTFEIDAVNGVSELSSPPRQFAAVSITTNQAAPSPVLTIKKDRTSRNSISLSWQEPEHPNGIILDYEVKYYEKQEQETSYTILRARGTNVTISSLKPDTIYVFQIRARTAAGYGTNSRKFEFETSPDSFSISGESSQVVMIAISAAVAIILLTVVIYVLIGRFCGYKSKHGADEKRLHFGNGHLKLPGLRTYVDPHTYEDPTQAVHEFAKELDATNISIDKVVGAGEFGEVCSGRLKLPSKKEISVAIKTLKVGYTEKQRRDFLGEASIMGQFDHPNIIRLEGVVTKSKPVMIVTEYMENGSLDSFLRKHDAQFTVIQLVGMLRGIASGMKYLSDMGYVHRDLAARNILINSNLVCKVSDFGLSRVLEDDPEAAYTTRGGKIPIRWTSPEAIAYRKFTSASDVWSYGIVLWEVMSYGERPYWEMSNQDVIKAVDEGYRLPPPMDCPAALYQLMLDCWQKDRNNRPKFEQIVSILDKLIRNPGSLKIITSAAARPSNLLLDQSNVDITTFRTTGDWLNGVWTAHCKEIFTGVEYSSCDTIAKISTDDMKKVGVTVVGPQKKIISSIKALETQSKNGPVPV
# [2] = molecular target: Ephrin type-A receptor 5 (Homo sapiens) (UniProt P54756); settings: at 1 µM
# Ephrin type-A receptor 5 (Homo sapiens), sequence (P54756 whole entry): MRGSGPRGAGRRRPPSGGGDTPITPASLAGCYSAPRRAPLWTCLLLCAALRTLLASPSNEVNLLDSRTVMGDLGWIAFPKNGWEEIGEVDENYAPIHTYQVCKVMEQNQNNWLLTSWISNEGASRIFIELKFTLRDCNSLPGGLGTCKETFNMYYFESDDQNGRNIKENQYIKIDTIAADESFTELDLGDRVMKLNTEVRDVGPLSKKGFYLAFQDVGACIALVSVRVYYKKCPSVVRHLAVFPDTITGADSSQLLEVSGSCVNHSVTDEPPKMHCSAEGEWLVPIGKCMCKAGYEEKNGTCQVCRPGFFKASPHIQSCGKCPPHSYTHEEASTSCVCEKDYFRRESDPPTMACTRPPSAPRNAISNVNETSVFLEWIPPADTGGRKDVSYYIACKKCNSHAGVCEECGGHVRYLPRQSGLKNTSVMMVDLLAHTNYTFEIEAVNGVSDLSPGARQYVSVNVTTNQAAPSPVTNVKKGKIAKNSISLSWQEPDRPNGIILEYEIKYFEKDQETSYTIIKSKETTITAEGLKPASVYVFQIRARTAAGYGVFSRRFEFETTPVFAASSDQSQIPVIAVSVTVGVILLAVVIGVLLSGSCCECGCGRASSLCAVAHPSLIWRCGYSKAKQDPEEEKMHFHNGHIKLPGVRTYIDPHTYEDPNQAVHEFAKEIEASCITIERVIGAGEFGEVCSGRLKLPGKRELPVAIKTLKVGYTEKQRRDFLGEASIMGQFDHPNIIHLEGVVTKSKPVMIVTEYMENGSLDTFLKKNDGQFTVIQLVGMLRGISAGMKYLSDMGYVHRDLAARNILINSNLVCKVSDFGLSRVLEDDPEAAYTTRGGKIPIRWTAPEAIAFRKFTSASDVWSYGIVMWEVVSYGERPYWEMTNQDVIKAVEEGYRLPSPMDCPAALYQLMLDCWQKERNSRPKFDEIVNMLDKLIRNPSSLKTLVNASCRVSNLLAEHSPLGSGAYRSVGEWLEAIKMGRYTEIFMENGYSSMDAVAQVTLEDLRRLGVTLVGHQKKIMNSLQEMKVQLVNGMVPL
# [3] = molecular target: T2, Ephrin type-A receptor 8 (Homo sapiens) (UniProt P29322); settings: at 10 µM
# T2 sequence (whole entry): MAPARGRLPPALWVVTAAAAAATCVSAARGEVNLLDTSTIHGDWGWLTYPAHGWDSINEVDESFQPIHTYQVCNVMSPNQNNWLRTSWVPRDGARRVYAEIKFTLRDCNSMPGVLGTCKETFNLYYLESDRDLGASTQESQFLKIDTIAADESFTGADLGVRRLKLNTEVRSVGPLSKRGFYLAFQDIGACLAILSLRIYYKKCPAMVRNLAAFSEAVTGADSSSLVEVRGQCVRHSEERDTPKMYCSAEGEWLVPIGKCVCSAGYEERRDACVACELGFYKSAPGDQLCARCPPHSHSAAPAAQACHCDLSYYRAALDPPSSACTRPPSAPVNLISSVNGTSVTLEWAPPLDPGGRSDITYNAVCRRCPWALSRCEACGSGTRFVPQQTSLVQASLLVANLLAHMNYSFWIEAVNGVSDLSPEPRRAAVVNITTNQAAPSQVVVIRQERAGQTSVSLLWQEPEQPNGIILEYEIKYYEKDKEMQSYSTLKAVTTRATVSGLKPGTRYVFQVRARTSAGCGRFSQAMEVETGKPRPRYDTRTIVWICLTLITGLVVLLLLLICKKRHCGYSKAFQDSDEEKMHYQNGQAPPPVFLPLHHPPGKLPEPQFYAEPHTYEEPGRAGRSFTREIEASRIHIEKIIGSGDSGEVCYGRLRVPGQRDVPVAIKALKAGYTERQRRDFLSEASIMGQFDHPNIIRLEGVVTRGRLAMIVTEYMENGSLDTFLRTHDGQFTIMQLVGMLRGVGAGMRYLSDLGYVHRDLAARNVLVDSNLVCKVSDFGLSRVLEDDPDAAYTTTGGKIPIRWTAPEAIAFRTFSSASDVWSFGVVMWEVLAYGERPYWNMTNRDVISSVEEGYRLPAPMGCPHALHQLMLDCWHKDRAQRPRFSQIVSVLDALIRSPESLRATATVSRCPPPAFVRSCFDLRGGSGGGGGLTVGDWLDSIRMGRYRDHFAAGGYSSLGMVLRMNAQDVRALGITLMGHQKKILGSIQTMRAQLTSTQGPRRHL
# [4] = molecular target: T3, Ephrin type-B receptor 2 (Homo sapiens) (UniProt P29323); settings: at 1 µM
# T3 sequence (whole entry): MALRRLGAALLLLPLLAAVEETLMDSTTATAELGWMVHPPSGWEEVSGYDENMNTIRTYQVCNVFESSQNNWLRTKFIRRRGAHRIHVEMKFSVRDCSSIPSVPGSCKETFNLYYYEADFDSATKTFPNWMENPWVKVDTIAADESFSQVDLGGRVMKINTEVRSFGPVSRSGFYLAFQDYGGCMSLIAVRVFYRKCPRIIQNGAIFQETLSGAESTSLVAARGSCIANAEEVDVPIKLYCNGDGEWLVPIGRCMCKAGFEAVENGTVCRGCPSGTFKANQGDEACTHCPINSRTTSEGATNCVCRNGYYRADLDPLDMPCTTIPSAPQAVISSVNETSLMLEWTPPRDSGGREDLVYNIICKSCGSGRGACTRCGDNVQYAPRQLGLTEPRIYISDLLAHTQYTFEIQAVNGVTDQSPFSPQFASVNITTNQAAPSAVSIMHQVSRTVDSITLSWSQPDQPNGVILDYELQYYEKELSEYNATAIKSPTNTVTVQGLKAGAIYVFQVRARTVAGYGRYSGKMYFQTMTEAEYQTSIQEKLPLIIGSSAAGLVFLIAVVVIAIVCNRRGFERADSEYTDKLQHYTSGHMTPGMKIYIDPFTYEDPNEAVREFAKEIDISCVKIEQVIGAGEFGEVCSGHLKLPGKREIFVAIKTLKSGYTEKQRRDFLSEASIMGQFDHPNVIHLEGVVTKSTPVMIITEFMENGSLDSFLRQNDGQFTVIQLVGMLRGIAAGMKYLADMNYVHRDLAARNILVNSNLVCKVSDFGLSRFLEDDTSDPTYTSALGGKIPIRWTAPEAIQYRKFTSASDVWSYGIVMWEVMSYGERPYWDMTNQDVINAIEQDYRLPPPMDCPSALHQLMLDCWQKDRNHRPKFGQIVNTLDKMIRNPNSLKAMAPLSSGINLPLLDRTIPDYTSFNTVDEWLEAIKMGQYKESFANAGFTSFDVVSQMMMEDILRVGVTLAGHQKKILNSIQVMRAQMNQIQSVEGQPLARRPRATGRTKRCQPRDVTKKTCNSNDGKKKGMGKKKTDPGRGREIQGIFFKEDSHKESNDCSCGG
# [5] = molecular target: T3, Ephrin type-B receptor 2 (Homo sapiens); settings: at 10 µM
# [6] = molecular target: T4, Ephrin type-B receptor 3 (Homo sapiens) (UniProt P54753); settings: at 1 µM
# T4 sequence (whole entry): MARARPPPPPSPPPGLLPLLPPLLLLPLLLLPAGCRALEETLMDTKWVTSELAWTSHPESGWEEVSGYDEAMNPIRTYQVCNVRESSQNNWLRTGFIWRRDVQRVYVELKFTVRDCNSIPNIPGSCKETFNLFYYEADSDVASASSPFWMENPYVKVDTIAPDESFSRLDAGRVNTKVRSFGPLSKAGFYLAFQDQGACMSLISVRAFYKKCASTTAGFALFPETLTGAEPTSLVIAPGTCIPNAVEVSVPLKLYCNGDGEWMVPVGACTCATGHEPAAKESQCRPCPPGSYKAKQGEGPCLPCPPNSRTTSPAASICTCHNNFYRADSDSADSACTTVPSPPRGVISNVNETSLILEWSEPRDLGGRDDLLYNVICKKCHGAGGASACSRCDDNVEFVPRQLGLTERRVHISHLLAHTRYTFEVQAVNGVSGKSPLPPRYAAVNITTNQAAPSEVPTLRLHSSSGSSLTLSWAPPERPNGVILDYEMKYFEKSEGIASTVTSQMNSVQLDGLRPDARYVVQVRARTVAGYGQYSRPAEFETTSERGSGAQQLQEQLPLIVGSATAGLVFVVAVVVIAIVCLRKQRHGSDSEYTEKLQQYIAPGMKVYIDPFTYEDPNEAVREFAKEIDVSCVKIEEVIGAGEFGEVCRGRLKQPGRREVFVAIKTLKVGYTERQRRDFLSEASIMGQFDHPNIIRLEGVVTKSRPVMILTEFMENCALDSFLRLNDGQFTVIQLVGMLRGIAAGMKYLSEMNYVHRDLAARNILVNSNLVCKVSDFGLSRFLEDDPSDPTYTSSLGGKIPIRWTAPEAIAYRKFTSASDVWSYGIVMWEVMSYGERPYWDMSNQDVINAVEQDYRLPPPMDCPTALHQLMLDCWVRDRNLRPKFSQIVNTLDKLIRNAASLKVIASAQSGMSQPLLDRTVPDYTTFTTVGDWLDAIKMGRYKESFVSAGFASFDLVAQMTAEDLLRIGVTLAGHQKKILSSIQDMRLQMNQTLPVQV
# [7] = molecular target: T4, Ephrin type-B receptor 3 (Homo sapiens); settings: at 10 µM
# [8] = molecular target: T5, Ephrin type-B receptor 4 (Homo sapiens) (UniProt P54760); settings: at 1 µM
# T5 sequence (whole entry): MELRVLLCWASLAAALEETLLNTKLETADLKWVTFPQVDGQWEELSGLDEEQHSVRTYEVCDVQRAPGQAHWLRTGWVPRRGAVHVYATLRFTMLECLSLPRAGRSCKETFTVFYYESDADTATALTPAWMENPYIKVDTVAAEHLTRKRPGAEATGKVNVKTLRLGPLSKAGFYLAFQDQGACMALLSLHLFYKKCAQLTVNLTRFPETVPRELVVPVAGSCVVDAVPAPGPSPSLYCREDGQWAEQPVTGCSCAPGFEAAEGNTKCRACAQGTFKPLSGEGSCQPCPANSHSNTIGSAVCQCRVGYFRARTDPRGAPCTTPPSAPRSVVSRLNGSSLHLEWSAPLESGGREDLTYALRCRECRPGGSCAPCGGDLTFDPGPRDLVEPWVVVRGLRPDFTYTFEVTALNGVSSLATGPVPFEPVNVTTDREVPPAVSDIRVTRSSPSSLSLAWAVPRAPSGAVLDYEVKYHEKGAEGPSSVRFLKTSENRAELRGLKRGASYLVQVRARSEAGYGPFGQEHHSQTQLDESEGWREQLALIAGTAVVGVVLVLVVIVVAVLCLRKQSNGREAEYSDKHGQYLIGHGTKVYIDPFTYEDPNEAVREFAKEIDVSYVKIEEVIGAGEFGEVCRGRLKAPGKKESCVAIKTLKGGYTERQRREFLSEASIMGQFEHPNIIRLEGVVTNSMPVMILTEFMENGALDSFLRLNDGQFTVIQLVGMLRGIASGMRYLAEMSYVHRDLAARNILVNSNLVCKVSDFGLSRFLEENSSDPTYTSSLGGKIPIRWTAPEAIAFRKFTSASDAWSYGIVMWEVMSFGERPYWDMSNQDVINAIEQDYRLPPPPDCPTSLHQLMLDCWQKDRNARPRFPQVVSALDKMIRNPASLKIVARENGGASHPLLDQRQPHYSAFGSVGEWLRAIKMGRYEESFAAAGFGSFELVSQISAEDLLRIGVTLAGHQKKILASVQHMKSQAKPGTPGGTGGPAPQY
# [9] = molecular target: T5, Ephrin type-B receptor 4 (Homo sapiens); settings: at 10 µM
# [10] = molecular target: Receptor tyrosine-protein kinase erbB-4 (Homo sapiens) (UniProt Q15303); settings: at 1 µM
# Receptor tyrosine-protein kinase erbB-4 (Homo sapiens), sequence (Q15303 whole entry): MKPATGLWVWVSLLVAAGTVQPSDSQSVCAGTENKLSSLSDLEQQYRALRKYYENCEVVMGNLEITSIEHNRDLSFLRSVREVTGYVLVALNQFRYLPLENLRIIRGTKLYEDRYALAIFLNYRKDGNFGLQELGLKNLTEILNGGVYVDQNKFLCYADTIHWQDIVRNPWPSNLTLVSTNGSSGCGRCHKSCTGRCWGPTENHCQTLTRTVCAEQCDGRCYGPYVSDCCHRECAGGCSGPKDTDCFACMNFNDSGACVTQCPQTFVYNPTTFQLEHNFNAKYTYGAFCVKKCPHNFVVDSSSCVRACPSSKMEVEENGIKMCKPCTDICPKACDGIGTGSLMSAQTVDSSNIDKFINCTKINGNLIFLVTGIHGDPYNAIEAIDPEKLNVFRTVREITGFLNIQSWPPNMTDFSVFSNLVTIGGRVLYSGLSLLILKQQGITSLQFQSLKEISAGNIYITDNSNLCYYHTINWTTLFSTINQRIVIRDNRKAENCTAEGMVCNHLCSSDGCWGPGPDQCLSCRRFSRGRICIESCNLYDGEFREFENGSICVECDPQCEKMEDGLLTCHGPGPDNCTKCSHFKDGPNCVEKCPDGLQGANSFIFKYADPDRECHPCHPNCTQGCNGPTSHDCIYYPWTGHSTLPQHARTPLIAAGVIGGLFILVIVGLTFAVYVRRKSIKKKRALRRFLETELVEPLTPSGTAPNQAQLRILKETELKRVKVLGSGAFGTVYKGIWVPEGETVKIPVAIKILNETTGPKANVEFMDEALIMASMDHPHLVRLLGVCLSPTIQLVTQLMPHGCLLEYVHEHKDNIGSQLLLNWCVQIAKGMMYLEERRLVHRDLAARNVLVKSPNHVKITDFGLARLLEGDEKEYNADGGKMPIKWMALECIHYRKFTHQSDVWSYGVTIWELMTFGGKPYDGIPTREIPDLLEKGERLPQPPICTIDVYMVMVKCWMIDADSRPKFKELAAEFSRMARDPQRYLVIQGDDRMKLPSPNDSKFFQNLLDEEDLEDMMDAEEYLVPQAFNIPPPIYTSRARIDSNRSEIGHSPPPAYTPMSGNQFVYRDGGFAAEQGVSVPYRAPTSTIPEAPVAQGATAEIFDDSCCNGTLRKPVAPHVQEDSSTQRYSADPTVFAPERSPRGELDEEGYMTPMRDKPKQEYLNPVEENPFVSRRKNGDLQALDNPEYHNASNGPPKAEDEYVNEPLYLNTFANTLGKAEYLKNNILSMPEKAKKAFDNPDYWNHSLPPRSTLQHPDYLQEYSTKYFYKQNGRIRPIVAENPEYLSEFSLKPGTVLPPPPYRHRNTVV
# [11] = molecular target: Receptor tyrosine-protein kinase erbB-4 (Homo sapiens) (UniProt Q15303); settings: at 10 µM
# [12] = molecular target: Focal adhesion kinase 1 (Homo sapiens) (UniProt Q05397); settings: at 1 µM
# Focal adhesion kinase 1 (Homo sapiens), sequence (Q05397 2-1052 limits assumed): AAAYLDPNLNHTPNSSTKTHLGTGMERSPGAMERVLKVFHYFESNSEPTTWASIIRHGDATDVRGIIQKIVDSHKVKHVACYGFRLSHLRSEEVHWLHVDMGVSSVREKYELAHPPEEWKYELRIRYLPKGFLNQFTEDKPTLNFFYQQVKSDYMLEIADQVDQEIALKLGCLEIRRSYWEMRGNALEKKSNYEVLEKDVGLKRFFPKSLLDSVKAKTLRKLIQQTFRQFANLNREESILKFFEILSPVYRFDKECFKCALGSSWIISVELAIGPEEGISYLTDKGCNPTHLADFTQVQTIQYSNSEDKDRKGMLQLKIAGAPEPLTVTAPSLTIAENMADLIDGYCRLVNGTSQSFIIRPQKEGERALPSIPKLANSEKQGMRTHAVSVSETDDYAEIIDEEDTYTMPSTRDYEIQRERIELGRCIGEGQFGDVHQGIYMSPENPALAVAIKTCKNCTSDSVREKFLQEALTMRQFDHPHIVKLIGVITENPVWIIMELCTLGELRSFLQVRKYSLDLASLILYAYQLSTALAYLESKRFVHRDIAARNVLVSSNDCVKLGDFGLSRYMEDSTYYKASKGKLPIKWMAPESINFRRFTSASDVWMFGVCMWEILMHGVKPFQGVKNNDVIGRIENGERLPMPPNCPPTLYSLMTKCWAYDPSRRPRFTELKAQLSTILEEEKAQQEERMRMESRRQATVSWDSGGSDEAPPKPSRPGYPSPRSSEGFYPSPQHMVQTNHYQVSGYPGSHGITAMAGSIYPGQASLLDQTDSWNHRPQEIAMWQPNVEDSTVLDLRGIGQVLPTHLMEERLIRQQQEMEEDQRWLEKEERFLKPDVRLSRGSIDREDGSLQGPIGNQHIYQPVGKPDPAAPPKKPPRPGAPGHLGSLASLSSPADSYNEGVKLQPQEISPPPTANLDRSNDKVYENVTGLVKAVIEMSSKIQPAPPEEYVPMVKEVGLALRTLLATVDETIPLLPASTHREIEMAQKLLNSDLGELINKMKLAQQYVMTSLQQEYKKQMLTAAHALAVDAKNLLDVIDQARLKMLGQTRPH
smiles,measurement,setting,value
COc1ccc(COc2ccc(Cc3cnc(N)nc3N)cc2OC)cc1,residual activity,[1],78%
same,residual activity,[2],111%
same,residual activity,[3],110%
same,residual activity,[4],108%
same,residual activity,[5],129%
same,residual activity,[6],114% (inactive)
same,residual activity,[7],110%
same,residual activity,[8],99%
same,residual activity,[9],113%
same,residual activity,[10],99%
same,residual activity,[11],70%
same,residual activity,[12],115%
